Results on six molecules are retold here after ChEMBL document CHEMBL1961873, “Compounds: GSK PKIS; Assays: Nanosyn kinase panel” (2012).

Structures are written as SMILES.

Assay [1] has as its target Dual specificity protein kinase CLK3 (Homo sapiens) (UniProt P49761). The following applies: at 1 µM.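 Note: each value is the mean inhibition of CLK3.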
For assay [2], the target named is Dual specificity tyrosine-phosphorylation-regulated kinase 1A (Homo sapiens) (UniProt Q13627). The settings on record: at 0.1 µM.
Assay [3] has the same target. The settings on record: at 1 µM.
Assay [4] concerns the target Dual specificity tyrosine-phosphorylation-regulated kinase 1B (Homo sapiens) (UniProt Q9Y463). The settings on record: at 0.1 µM.
The target is the same in assay [5]. The following applies: at 1 µM.
Assay [6] has as its target T1, Dual specificity tyrosine-phosphorylation-regulated kinase 2 (Homo sapiens) (UniProt Q92630).
T1 sequence (whole entry): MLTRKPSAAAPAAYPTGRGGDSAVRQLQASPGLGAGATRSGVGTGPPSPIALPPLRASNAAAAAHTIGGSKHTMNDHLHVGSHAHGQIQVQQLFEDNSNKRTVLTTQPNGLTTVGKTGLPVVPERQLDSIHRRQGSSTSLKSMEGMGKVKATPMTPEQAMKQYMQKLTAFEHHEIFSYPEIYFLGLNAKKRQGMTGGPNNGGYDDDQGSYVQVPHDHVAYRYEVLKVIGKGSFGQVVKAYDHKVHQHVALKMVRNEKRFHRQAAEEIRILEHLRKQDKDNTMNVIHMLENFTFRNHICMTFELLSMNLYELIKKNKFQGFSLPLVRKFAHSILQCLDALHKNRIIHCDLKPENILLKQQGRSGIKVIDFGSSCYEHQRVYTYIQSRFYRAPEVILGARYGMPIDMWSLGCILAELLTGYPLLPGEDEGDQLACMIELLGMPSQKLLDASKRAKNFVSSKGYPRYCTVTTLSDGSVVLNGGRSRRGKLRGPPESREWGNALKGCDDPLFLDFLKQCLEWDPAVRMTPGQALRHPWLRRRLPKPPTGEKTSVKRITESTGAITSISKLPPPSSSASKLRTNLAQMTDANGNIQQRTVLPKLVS
The following applies: at 0.1 µM.

The target in assay [7] is T1, Dual specificity tyrosine-phosphorylation-regulated kinase 2 (Homo sapiens). The following applies: at 1 µM.
The target of assay [8] is Glycogen synthase kinase-3 alpha (Homo sapiens) (UniProt P49840). The following applies: at 0.1 µM.
Chain of Glycogen synthase kinase-3 alpha (Homo sapiens) (P49840 2-483 limits assumed): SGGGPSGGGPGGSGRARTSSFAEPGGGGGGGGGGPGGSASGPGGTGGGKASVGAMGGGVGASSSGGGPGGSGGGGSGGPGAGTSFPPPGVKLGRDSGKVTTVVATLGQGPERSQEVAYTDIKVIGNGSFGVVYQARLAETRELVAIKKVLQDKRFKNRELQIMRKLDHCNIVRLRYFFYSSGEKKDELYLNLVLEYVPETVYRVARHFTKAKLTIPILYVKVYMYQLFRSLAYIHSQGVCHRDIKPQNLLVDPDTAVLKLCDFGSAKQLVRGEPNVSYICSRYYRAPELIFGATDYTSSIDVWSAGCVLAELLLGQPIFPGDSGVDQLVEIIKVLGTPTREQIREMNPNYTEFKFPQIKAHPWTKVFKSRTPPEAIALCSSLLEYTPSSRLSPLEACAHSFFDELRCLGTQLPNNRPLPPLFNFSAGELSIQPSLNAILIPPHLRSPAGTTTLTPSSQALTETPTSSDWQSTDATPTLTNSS
The target is the same in assay [9]. The following applies: at 1 µM.
The target of assay [10] is Glycogen synthase kinase-3 beta (Homo sapiens) (UniProt P49841). The settings on record: at 0.1 µM.
Chain of Glycogen synthase kinase-3 beta (Homo sapiens) (P49841 whole entry, looked up): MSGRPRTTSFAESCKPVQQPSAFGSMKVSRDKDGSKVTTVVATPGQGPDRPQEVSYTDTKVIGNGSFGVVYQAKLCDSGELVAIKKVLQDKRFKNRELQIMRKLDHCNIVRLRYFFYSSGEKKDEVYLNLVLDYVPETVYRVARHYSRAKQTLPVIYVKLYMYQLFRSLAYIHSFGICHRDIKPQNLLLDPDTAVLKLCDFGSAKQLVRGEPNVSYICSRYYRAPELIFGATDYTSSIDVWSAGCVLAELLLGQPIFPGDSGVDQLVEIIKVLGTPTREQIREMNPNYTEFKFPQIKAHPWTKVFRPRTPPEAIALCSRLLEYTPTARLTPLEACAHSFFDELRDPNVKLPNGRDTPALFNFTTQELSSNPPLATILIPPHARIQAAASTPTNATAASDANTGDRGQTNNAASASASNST
Assay [11] shares this target. The settings on record: at 1 µM.
The target of assay [12] is Homeodomain-interacting protein kinase 1 (Homo sapiens) (UniProt Q86Z02). The settings on record: at 0.1 µM.
Chain of Homeodomain-interacting protein kinase 1 (Homo sapiens) (Q86Z02 whole entry, looked up): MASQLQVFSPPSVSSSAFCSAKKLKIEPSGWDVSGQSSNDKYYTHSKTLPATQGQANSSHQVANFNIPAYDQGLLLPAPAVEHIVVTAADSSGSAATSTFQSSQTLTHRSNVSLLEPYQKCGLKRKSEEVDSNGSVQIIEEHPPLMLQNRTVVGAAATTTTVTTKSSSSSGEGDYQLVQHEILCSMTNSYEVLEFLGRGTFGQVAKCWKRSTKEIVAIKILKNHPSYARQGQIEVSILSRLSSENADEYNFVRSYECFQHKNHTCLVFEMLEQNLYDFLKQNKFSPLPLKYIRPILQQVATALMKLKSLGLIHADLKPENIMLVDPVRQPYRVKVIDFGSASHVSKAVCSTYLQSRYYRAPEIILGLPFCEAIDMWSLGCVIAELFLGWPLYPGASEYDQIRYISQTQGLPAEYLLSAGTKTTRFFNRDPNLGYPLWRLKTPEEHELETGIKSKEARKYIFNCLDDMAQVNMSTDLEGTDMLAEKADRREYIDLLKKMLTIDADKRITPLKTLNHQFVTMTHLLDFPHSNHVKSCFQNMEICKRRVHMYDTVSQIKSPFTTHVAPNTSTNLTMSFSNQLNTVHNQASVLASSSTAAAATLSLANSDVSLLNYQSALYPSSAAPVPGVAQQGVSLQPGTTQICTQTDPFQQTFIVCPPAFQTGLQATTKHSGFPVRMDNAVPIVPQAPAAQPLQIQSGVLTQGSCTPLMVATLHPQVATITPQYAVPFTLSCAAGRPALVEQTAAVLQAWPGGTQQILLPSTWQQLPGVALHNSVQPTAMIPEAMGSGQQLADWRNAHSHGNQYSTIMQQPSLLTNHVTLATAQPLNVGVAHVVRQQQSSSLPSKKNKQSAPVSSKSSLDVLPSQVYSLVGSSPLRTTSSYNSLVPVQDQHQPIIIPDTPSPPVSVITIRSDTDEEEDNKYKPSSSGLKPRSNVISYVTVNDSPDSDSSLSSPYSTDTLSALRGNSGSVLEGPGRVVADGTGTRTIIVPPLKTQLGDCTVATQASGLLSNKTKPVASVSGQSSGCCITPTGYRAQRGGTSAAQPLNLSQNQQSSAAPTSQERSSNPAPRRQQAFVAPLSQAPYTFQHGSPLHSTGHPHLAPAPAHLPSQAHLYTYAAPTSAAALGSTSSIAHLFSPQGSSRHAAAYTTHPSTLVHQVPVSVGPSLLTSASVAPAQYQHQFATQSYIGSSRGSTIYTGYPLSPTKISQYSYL
Assay [13] has the same target. The settings on record: at 1 µM.
The target in assay [14] is T2, Homeodomain-interacting protein kinase 4 (Homo sapiens) (UniProt Q8NE63).
T2 sequence (whole entry): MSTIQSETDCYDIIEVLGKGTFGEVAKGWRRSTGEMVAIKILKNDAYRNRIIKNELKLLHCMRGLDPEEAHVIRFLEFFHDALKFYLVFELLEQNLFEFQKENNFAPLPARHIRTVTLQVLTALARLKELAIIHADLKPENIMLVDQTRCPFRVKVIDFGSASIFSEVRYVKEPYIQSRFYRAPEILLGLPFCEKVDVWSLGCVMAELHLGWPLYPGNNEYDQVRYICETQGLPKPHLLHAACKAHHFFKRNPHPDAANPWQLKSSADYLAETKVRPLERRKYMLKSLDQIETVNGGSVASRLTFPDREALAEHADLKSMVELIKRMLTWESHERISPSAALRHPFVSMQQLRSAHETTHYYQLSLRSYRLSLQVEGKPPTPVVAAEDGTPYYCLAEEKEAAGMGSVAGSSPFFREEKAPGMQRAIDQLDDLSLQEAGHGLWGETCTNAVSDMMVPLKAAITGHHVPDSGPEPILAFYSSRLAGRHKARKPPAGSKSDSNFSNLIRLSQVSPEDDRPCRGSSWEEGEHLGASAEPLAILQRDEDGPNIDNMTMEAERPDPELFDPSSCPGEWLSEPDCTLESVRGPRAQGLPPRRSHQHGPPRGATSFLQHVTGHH
The settings on record: at 0.1 µM.

For assay [15], the target named is T2, Homeodomain-interacting protein kinase 4 (Homo sapiens). The following applies: at 1 µM.
In assay [16] the target is Mitogen-activated protein kinase 9 (Homo sapiens) (UniProt P45984). The settings on record: at 0.1 µM.
Chain of Mitogen-activated protein kinase 9 (Homo sapiens) (P45984 whole entry, looked up): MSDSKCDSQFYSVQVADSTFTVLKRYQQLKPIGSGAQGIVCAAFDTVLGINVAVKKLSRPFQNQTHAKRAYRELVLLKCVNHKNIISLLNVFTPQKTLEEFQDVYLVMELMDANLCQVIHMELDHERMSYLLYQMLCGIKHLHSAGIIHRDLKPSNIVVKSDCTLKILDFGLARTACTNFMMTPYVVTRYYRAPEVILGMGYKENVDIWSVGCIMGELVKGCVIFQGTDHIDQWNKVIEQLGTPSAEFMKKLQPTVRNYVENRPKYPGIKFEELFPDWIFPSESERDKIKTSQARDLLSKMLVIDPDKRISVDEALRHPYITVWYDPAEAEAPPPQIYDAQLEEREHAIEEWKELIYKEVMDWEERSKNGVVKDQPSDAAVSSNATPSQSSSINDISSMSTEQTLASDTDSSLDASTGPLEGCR
Assay [17] shares this target. The following applies: at 1 µM.
For assay [18], the target named is Mitogen-activated protein kinase 1 (Homo sapiens) (UniProt P28482). The settings on record: at 0.1 µM.
Chain of Mitogen-activated protein kinase 1 (Homo sapiens) (P28482 whole entry): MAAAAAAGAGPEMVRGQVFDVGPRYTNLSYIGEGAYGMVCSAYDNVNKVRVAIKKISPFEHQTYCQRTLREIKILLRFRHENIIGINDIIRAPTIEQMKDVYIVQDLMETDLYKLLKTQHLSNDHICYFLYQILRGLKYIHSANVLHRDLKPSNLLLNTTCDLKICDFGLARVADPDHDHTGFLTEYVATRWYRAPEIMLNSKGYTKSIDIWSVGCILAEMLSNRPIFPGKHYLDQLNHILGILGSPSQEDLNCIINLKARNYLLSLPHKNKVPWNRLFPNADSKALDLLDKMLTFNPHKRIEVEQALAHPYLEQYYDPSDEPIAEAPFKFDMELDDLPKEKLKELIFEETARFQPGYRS
The target is the same in assay [19]. The settings on record: at 1 µM.
Assay [20] has as its target Mitogen-activated protein kinase 3 (Homo sapiens) (UniProt P27361). The following applies: at 0.1 µM.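 Note: each value is a mean inhibition figure.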

Chain of Dual specificity tyrosine-phosphorylation-regulated kinase 1B (Homo sapiens) (Q9Y463 whole entry, looked up): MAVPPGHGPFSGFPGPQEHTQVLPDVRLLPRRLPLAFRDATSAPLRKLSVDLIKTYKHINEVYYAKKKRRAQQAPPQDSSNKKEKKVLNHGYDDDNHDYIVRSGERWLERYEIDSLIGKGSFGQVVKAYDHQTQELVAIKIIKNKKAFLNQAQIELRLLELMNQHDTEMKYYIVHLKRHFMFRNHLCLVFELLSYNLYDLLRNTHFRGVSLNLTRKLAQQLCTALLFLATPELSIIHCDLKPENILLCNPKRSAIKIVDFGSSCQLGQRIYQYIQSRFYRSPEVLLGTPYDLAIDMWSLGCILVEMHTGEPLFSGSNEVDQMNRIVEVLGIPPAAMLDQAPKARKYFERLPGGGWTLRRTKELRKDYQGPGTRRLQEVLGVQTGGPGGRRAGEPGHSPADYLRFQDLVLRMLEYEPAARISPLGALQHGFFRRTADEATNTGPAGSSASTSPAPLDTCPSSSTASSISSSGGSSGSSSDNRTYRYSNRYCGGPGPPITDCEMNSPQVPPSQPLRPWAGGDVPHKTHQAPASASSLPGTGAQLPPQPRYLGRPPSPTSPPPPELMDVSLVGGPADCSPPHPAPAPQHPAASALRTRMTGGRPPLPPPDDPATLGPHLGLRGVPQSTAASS
Chain of Dual specificity protein kinase CLK3 (Homo sapiens) (P49761 whole entry, looked up): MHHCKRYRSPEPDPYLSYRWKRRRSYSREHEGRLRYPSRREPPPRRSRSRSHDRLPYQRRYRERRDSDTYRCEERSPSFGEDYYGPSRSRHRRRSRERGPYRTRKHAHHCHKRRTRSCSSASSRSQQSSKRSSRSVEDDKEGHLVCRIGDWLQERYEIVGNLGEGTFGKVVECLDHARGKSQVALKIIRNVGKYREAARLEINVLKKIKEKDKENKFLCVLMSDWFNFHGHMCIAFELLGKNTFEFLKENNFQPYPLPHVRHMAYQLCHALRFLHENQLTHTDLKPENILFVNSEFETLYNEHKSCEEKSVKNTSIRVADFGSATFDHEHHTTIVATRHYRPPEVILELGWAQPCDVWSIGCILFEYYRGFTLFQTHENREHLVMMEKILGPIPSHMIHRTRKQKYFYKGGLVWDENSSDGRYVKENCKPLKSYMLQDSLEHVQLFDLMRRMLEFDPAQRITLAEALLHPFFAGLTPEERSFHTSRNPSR
Chain of Mitogen-activated protein kinase 3 (Homo sapiens) (P27361 whole entry): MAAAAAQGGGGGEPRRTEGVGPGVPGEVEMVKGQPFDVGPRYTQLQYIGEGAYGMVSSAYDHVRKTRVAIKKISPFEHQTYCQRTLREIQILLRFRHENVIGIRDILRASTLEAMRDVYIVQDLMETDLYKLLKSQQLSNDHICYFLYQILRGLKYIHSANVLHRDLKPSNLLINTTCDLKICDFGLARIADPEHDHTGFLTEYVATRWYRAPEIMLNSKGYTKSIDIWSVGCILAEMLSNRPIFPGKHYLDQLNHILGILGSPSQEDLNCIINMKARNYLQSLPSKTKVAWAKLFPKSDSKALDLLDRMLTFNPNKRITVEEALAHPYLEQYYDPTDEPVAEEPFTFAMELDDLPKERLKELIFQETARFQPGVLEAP

One may read the inhibition as the drop in the measured response relative to a control, in per cent. On to `Cc1cccc(Nc2ncc(-c3ccccc3)o2)c1`, for which the inhibition worked out at 0.79% in assay [1]; 1.29% in assay [2]; 4.26% in [3]; 0.51% in assay [4]; 2.16% in assay [5]; 3.21% in assay [6]. For the same molecule, the inhibition is 5.94% in assay [7]; 4.32% in [8]; 12.3% in assay [9]; 3.23% in [10]; 12% in assay [11]; -1.62% in assay [12]. The inhibition in assay [13] was 9.25%; in assay [14], 1.22%; in assay [15] it was 8.11%; in assay [16], 5.28%; in assay [17], 7.95%; in [18], 3.91%. Also, the results for the inhibition in assay [19] and in [20] were 5.08% and 5.66%, respectively.
For the molecule `CCN(CC)S(=O)(=O)c1ccc(OC)c(Nc2ncc(-c3ccccc3)o2)c1`, the inhibition in [1] was 8.6%; in assay [2], 1.08%; in assay [3], 10.9%; in [4], 1.93%; in assay [5] it was 14.7%; in assay [6], 1.64%. For the same molecule, the inhibition worked out at 6.15% in assay [7]; 0.34% in [8]; 2.7% in [9]; 0.79% in assay [10]; 3.89% in assay [11]; 1.49% in [12]. Further, the inhibition in [13] was 10.2%; in assay [14] it was 2.17%; in [15] it was 17.8%; in assay [16], 2.31%; in [17], 1.02%; in assay [18] it was -1.7%. Further, the inhibition in [19] was -0.08%; in assay [20], 1.68%.
On to `CC(=O)Nc1cccc(C#Cc2cncnc2Nc2ccc(OCc3cccc(F)c3)c(Cl)c2)c1`, for which the inhibition in [1] was 0.73%; in assay [2], -0.41%; in assay [3], 1.4%; in assay [4], 0.85%; in assay [5] it was -0.33%; in assay [6], 3.61%. The inhibition was 1.41% in assay [7]; 2.72% in assay [8]; 5.35% in assay [9]; 1.98% in [10]; 4.53% in assay [11]; -1.76% in assay [12]. The inhibition in [13] was -0.76%; in [14], 1.24%; in [15], 4.47%; in [16], 2.12%; in assay [17] it was 3.22%; in assay [18] it was 2.93%. The values for the inhibition in assay [19] and in [20] were 3.14% and 2.14%, respectively.
Take `COc1ccc2[nH]c3c4[nH]c5ccc(OC)cc5c4c4c(c3c2c1)C(=O)NC4=O`: the inhibition in assay [1] was 4.44%; in assay [2] it was 10.1%; in [3] it was 43.1%; in [4], 2.55%; in assay [5], 26.1%; in assay [6], 6.81%. The inhibition in [7] turned out to be 29%; in assay [8], 1.75%; in assay [9] it was 6.24%; in assay [10], 3.92%; in [11] it was 14.7%; in assay [12], 5.17%. For the same molecule, the inhibition is 20.7% in assay [13]; 4.28% in assay [14]; 22.8% in assay [15]; 4.65% in assay [16]; 21.7% in [17]; 3.5% in assay [18]. Also, the inhibition in assay [19] came to 5.44%; in assay [20], 4.93%.
On to `CCNC(=O)O[C@H]1CN[C@H](C#Cc2cc3ncnc(Nc4ccc(OCc5cccc(F)c5)c(Cl)c4)c3s2)C1`, for which the inhibition in assay [1] was found to be 2.52%; in assay [2], 1.66%; in assay [3], 3.98%; in [4] it was 0.74%; in assay [5], 1.59%; in assay [6], 3.13%. Further, the inhibition in [7] worked out at 5.14%; in assay [8], 3.4%; in assay [9], 9.61%; in assay [10], 2.01%; in assay [11], 8.04%; in assay [12] it was 2.47%. Further, the inhibition was found to be 5.41% in [13]; 2.15% in assay [14]; 0.62% in assay [15]; 1.6% in assay [16]; 4.37% in [17]; 1.5% in assay [18]. The inhibition in assay [19] is 2.66%; in [20], 0.46%.
As for `COc1ccc(-c2cc3c(N)ncnc3o2)cc1`, the inhibition in assay [1] came to 11.4%; in [2] it was 4.26%; in [3], 22.7%; in assay [4] it was 5.2%; in assay [5] it was 12%; in [6] it was 0.06%. In addition, the inhibition in assay [7] was found to be 18.5%; in [8], 5.87%; in assay [9] it was 7.92%; in [10], 5.53%; in [11] it was 8%; in [12], 0%. Moreover, the inhibition in assay [13] was 5.4%; in [14] it was 2.36%; in assay [15], 16.5%; in assay [16], -0.62%; in assay [17], -0.18%; in [18], 1%. Further, the values for the inhibition in [19] and in [20] were 0.69% and -1.53%, respectively.
